We go through 33 sequences from publication PMC5700166.

Experiment [1] has as its target T1, GST-Nv-NF-kB (Ser allele) (Nematostella vectensis, UniProt A7UNT2 2-411).
T1 sequence: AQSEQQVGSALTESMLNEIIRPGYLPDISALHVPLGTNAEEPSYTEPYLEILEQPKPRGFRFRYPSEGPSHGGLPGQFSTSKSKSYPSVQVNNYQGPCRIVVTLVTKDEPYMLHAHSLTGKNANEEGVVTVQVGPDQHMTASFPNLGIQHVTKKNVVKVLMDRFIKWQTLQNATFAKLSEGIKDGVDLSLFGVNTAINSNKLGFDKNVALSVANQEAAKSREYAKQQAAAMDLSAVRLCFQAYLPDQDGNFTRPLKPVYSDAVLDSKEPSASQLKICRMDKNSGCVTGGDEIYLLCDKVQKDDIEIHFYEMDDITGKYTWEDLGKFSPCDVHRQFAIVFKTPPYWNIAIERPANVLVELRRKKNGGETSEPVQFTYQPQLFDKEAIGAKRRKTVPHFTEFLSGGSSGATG
The experiment in a line: protein-binding microarray (PBM); PBM: ~300 nM protein, 6 mM HEPES pH 7.8, 80 mM KCl, 0.5 mM EDTA, 0.5 mM EGTA, 6% glycerol, 35 ng/ul poly-dIdC, 1% milk, 1 h, room temperature; Ap Aiptasia and Nv Nematostella (sea anemones) / Co Capsaspora / Aq Amphimedon (sponge) / Dm Drosophila / Hu human; RHD is the Rel homology domain; high values mean tight binding. Particulars: dsDNA, one strand shown.

Experiment [2] addresses GST-Hu-p50 (Homo sapiens, UniProt P19838 7-356). The description is as above. Particulars: dsDNA, one strand shown.

Sequence of GST-Hu-p50 (P19838 7-356): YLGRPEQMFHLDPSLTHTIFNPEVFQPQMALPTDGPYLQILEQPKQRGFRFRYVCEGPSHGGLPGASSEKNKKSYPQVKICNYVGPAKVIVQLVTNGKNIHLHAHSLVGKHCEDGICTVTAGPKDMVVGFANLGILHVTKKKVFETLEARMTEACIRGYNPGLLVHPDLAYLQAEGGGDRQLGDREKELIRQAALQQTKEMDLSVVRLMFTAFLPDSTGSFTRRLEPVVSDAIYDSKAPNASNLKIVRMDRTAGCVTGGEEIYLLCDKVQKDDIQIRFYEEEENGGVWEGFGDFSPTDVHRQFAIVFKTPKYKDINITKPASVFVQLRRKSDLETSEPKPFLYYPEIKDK

As to “CCGATTAACATCACGGTACGGGGTGATGTTAATCGGGTCTTGATTCGCTTGACGCTGCTG”, the binding signal was determined as 1.3 z-score in experiment [1] and 1.71 z-score in experiment [2].

Consider “CCGATTAACATCAGGGAAATAAATGATGTTAATCGGGTCTTGATTCGCTTGACGCTGCTG”, for which the binding signal in experiment [1] is 4.6 z-score; in experiment [2] it was 3.23 z-score.

On to “CCGATTAACATCAAAAAAAGTACTGATGTTAATCGGGTCTTGATTCGCTTGACGCTGCTG”, for which the binding signal worked out at 1.16 z-score in experiment [1] and 1.52 z-score in experiment [2].

For “CCGATTAACATCAAGGAAACCCCTGATGTTAATCGGGTCTTGATTCGCTTGACGCTGCTG”, the binding signal was determined as 3.81 z-score in experiment [1] and 5.22 z-score in experiment [2].

In the case of “CCGATTAACATCAGGATCTCCCCTGATGTTAATCGGGTCTTGATTCGCTTGACGCTGCTG”, the binding signal in experiment [1] amounted to 5.15 z-score; in experiment [2], 4.48 z-score.

“CCGATTAACATCAAAACAACCCCTGATGTTAATCGGGTCTTGATTCGCTTGACGCTGCTG”: the binding signal in experiment [1] was found to be 2.19 z-score; in experiment [2] it was 3.88 z-score.

For the sequence “CCGATTAACATCAGACCTTCCCCTGATGTTAATCGGGTCTTGATTCGCTTGACGCTGCTG”, the binding signal was found to be 4.59 z-score in experiment [1] and 4.03 z-score in experiment [2].

As to “CCGATTAACATCAGGAAAACCCATGATGTTAATCGGGTCTTGATTCGCTTGACGCTGCTG”, the values for the binding signal in experiment [1] and in experiment [2] were 1.48 z-score and 2.32 z-score, respectively.

Consider “CCGATTAACATCAGGGATATTTATGATGTTAATCGGGTCTTGATTCGCTTGACGCTGCTG”, for which the binding signal was 2.29 z-score in experiment [1] and 2.35 z-score in experiment [2].

Take “CCGATTAACATCAGAGTCCCCCCTGATGTTAATCGGGTCTTGATTCGCTTGACGCTGCTG”: the binding signal in experiment [1] came to 5.12 z-score; in experiment [2], 5.06 z-score.

For “CCGATTAACATCAGGACCGTCCCTGATGTTAATCGGGTCTTGATTCGCTTGACGCTGCTG”, the binding signal in experiment [1] was 1.36 z-score; in experiment [2], 2.66 z-score.

On to “CCGATTAACATCACGGGGGGTAATGATGTTAATCGGGTCTTGATTCGCTTGACGCTGCTG”, for which the figures for the binding signal in experiment [1] and in experiment [2] were 2.9 z-score and 2.48 z-score, respectively.

“CCGATTAACATCAGGAAGACCCCTGATGTTAATCGGGTCTTGATTCGCTTGACGCTGCTG”: the figures for the binding signal in experiment [1] and in experiment [2] were 1.11 z-score and 3.37 z-score, respectively.

As for “CCGATTAACATCATAAAATCCCATGATGTTAATCGGGTCTTGATTCGCTTGACGCTGCTG”, the binding signal is 2.31 z-score in experiment [1] and 3.45 z-score in experiment [2].

Consider “CCGATTAACATCAGGGACACCCCTGATGTTAATCGGGTCTTGATTCGCTTGACGCTGCTG”, for which the binding signal in experiment [1] is 3.24 z-score; in experiment [2] it was 4.03 z-score.

Consider “CCGATTAACATCACCAAATTCCCTGATGTTAATCGGGTCTTGATTCGCTTGACGCTGCTG”, for which the results for the binding signal in experiment [1] and in experiment [2] were 6.26 z-score and 4.49 z-score, respectively.

As to “CCGATTAACATCAAAAAAAGTCCTGATGTTAATCGGGTCTTGATTCGCTTGACGCTGCTG”, the binding signal in experiment [1] came out at 1.42 z-score; in experiment [2], 2.19 z-score.

For “CCGATTAACATCAGGGGGCGCACTGATGTTAATCGGGTCTTGATTCGCTTGACGCTGCTG”, the binding signal amounted to 2.76 z-score in experiment [1] and 4.11 z-score in experiment [2].

Consider “CCGATTAACATCAAATTTCCCGCTGATGTTAATCGGGTCTTGATTCGCTTGACGCTGCTG”, for which the binding signal in experiment [1] worked out at 4.85 z-score; in experiment [2], 3.98 z-score.

“CCGATTAACATCAATCGGGAAATTGATGTTAATCGGGTCTTGATTCGCTTGACGCTGCTG”: the results for the binding signal in experiment [1] and in experiment [2] were 3.66 z-score and 2.28 z-score, respectively.

Take “CCGATTAACATCAAGGGATTTCCTGATGTTAATCGGGTCTTGATTCGCTTGACGCTGCTG”: the binding signal in experiment [1] stood at 3.4 z-score; in experiment [2], 3.68 z-score.

As for “CCGATTAACATCAGGAGAACCCCTGATGTTAATCGGGTCTTGATTCGCTTGACGCTGCTG”, the binding signal in experiment [1] was determined as 1.24 z-score; in experiment [2], 3.68 z-score.

For “CCGATTAACATCAGGGGAGCCCCTGATGTTAATCGGGTCTTGATTCGCTTGACGCTGCTG”, the binding signal in experiment [1] was determined as 5.34 z-score; in experiment [2] it was 5.03 z-score.

As for “CCGATTAACATCAGGCGATTCCCTGATGTTAATCGGGTCTTGATTCGCTTGACGCTGCTG”, the binding signal in experiment [1] was 2.44 z-score; in experiment [2], 1.92 z-score.

For the sequence “CCGATTAACATCAAATAGCCCCCTGATGTTAATCGGGTCTTGATTCGCTTGACGCTGCTG”, the binding signal in experiment [1] stood at 3.62 z-score; in experiment [2], 4.73 z-score.

As for “CCGATTAACATCAAAAAGTTCCCTGATGTTAATCGGGTCTTGATTCGCTTGACGCTGCTG”, the binding signal in experiment [1] stood at 5.17 z-score; in experiment [2], 4.09 z-score.

For “CCGATTAACATCACCCGGGAAAATGATGTTAATCGGGTCTTGATTCGCTTGACGCTGCTG”, the binding signal is 4.34 z-score in experiment [1] and 3.07 z-score in experiment [2].

As for “CCGATTAACATCACAAACGGGGCTGATGTTAATCGGGTCTTGATTCGCTTGACGCTGCTG”, the binding signal in experiment [1] was 1.73 z-score; in experiment [2] it was 2.88 z-score.

Regarding “CCGATTAACATCAGGATATTCCCTGATGTTAATCGGGTCTTGATTCGCTTGACGCTGCTG”, the values for the binding signal in experiment [1] and in experiment [2] were 4.19 z-score and 3.1 z-score, respectively.

As for “CCGATTAACATCAGGGAATTGTATGATGTTAATCGGGTCTTGATTCGCTTGACGCTGCTG”, the binding signal in experiment [1] came out at 4.84 z-score; in experiment [2], 3.41 z-score.

For “CCGATTAACATCAGGAGTTTCCCTGATGTTAATCGGGTCTTGATTCGCTTGACGCTGCTG”, the binding signal in experiment [1] is 4.67 z-score; in experiment [2], 4.81 z-score.

As to “CCGATTAACATCACATGGGAAACTGATGTTAATCGGGTCTTGATTCGCTTGACGCTGCTG”, the binding signal in experiment [1] came out at 2.7 z-score; in experiment [2], 1.26 z-score.

“CCGATTAACATCACCCCTCCCCATGATGTTAATCGGGTCTTGATTCGCTTGACGCTGCTG”: the binding signal in experiment [1] amounted to 3.22 z-score; in experiment [2], 3.16 z-score.
